Our source for the growth values is PubChem BioAssay (NCI).

The panel holds about 83,000 compounds, 20% with a hit somewhere; the sample as a whole holds those more often.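 Activity criterion: percent growth below 10, measured after cells in 96-well plates were exposed to a single compound concentration for 48 hours.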 Values without a mark were called inactive. The source made the active and inactive calls.

Test systems include NCI-H23 lung; NCI-H226 lung; NCI-H322M lung; HOP-62 NSCLC; NCI-H460 lung; HOP-92 NSCLC; NCI-H522 lung; A549/ATCC NSCLC; 786-0 renal; COLO 205 colon; DU-145 prostate; K-562 leukemia; MALME-3M melanoma; MDA-MB-231 breast; RXF 393 renal; SF-268 CNS; SF-295 CNS; SF-539 CNS; UACC-257 melanoma; M14 melanoma.
Common to all, as to assay: NCI-60 one-dose screen, 48 h (100 = growth as untreated, 0 = no growth, -100 = all killed)
What all share (conditions): 10 µM unless noted

Consider `Cc1cc2nc3c4cc(Cl)ccc4n(CCN(C)C)c3nc2cc1C`, for which the growth was 10.7% with NCI-H23 lung; 10.4% in the assay with NCI-H226 lung; 9.53% (active) with NCI-H322M lung; 22.1% in the assay on HOP-62 NSCLC; 1.36% (active) in the assay on NCI-H460 lung; 25.8% with HOP-92 NSCLC. Besides, the growth was 19.7% with NCI-H522 lung; 3.82% (active) with A549/ATCC NSCLC; 14.3% in the assay with 786-0 renal; -49.6% (active) with COLO 205 colon; 15.3% in the assay with DU-145 prostate; 3.43% (active) in the assay with K-562 leukemia. Further, the growth with MALME-3M melanoma was -45.5% (active); in the assay on MDA-MB-231 breast it was 7.77% (active); in the assay with RXF 393 renal, -0.246% (active); in the assay on SF-268 CNS, 33.3%; in the assay with SF-295 CNS, 11.4%; in the assay with SF-539 CNS, 14.1%. In addition, the growth was 38.7% in the assay on UACC-257 melanoma and -45.7% (active) in the assay with M14 melanoma.

Take `COc1cc2nc(Cl)nc(Nc3cccc(C(=O)/C=C/c4ccc(Br)cc4)c3)c2cc1OC`: the growth was 96.6% in the assay on NCI-H23 lung; 83% in the assay with NCI-H226 lung; 95.1% in the assay with NCI-H322M lung; 98% in the assay on HOP-62 NSCLC; 104% in the assay on NCI-H460 lung; 83.6% with HOP-92 NSCLC. In addition, the growth was 84.3% in the assay with NCI-H522 lung; 85.1% in the assay with A549/ATCC NSCLC; 87% in the assay with 786-0 renal; 101% with COLO 205 colon; 97.6% in the assay with DU-145 prostate; 35.9% with K-562 leukemia. Moreover, the growth is 105% with MALME-3M melanoma; 78% in the assay on MDA-MB-231 breast; 85.1% in the assay with RXF 393 renal; 94.5% with SF-268 CNS; 86.1% in the assay with SF-295 CNS; 82.2% with SF-539 CNS. Further, the growth was 107% with UACC-257 melanoma and 89.8% in the assay on M14 melanoma.

Consider `COc1cc(/C=N/Nc2ncnc3c2c(C)nn3-c2ccc(F)cc2)ccc1O`, for which the growth in the assay on NCI-H23 lung is 90.6%; in the assay on NCI-H226 lung, 102%; in the assay with NCI-H322M lung, 85.6%; with HOP-62 NSCLC, 106%; in the assay on NCI-H460 lung, 88.1%; in the assay on HOP-92 NSCLC, 60.5%. The growth in the assay with NCI-H522 lung was 72.9%; in the assay with A549/ATCC NSCLC it was 97.6%; in the assay with 786-0 renal it was 88.6%; in the assay on COLO 205 colon, 104%; with DU-145 prostate, 87.6%; with K-562 leukemia it was 75.8%. The growth with MALME-3M melanoma is 112%; with MDA-MB-231 breast, 84.5%; with RXF 393 renal it was 95.1%; in the assay on SF-268 CNS, 71%; in the assay with SF-295 CNS, 106%; with SF-539 CNS, 96.2%. The growth in the assay on UACC-257 melanoma is 114%; in the assay with M14 melanoma, 102%.

On to `CC(C)=CCC[C@](C)(O)[C@H]1CC[C@]2(C)[C@@H]1CC[C@@H]1[C@@]3(C)C/C(=C/c4ccc(Br)cc4)C(=O)C(C)(C)[C@@H]3CC[C@]12C`, for which the growth in the assay on NCI-H23 lung was 85.3%; with NCI-H226 lung it was 82.7%; in the assay with NCI-H322M lung it was 101%; in the assay on HOP-62 NSCLC, 98.5%; in the assay with NCI-H460 lung, 96.3%; in the assay on HOP-92 NSCLC it was 75.5%. In addition, the growth with NCI-H522 lung is 96.4%; in the assay with A549/ATCC NSCLC, 76.6%; in the assay with 786-0 renal, 93.8%; in the assay on COLO 205 colon it was 99.1%; in the assay with DU-145 prostate, 85.6%; with K-562 leukemia, 85.2%. The growth was 88.7% in the assay on MALME-3M melanoma; 85.8% with MDA-MB-231 breast; 92.9% in the assay on RXF 393 renal; 92.6% in the assay with SF-268 CNS; 101% in the assay on SF-295 CNS; 99.5% in the assay on SF-539 CNS. For the same molecule, the growth is 91.2% in the assay on UACC-257 melanoma and 80.3% in the assay with M14 melanoma.

Take `Cc1ccc(Sc2sc(-c3ccccc3)nc2[P+](c2ccccc2)(c2ccccc2)c2ccccc2)cc1`: the growth with NCI-H23 lung was -12.2% (active); with NCI-H226 lung, -3.15% (active); in the assay on NCI-H322M lung it was -19.1% (active); in the assay with HOP-62 NSCLC, -0.272% (active); in the assay on NCI-H460 lung it was -19.1% (active); in the assay on HOP-92 NSCLC it was -40.4% (active). For the same molecule, the growth in the assay on NCI-H522 lung is -5.65% (active); with A549/ATCC NSCLC, 6.14% (active); with 786-0 renal, 6.12% (active); with COLO 205 colon, -25.3% (active); in the assay with DU-145 prostate, 10.7%; with K-562 leukemia, 2.4% (active). For the same molecule, the growth in the assay with MALME-3M melanoma was -22.4% (active); with MDA-MB-231 breast it was -29.5% (active); with RXF 393 renal it was -21.5% (active); with SF-268 CNS, 15.5%; in the assay with SF-295 CNS, -20.9% (active); in the assay on SF-539 CNS it was 11.8%. Besides, the growth with UACC-257 melanoma was 2.98% (active); in the assay on M14 melanoma, -7.46% (active).

With `CC1(C)CC[C@]2(CO)CC[C@]3(C)C(=CC[C@@H]4[C@@]5(C)CC[C@H](NCO)C(C)(C)[C@@H]5CC[C@]43C)[C@@H]2C1`, the growth in the assay on NCI-H23 lung was -64.8% (active); in the assay with NCI-H226 lung, 43.1%; with NCI-H322M lung, 7.27% (active); in the assay on HOP-62 NSCLC, -32.1% (active); in the assay with NCI-H460 lung, -70.5% (active); in the assay with HOP-92 NSCLC it was 22.2%. Also, the growth was -29.5% (active) in the assay with NCI-H522 lung; -50% (active) with A549/ATCC NSCLC; -80% (active) in the assay with 786-0 renal; -71.5% (active) with COLO 205 colon; -49.9% (active) in the assay with DU-145 prostate; -36.8% (active) in the assay with K-562 leukemia. The growth in the assay with MALME-3M melanoma is -76.3% (active); with MDA-MB-231 breast, -80% (active); with RXF 393 renal, -88% (active); with SF-268 CNS, 63.1%; with SF-295 CNS it was -30.5% (active); in the assay on SF-539 CNS, -18.5% (active). For the same molecule, the figures for the growth with UACC-257 melanoma and in the assay with M14 melanoma were 10.5% and -53% (active), respectively.

Take `COc1ccc(NC(=O)c2ccc3c(c2)nc(-c2cc4ccccc4[nH]c2=O)n3-c2cc(C(C)(C)C)[nH]n2)cc1`: the growth in the assay with NCI-H23 lung is 90.4%; in the assay on NCI-H226 lung it was 99%; in the assay on NCI-H322M lung it was 91.7%; in the assay on HOP-62 NSCLC, 98.7%; in the assay on NCI-H460 lung, 97.4%; in the assay on HOP-92 NSCLC, 90.8%. In addition, the growth in the assay with NCI-H522 lung is 72.8%; in the assay with A549/ATCC NSCLC, 93.7%; in the assay on 786-0 renal, 92.4%; with COLO 205 colon it was 96.4%; with DU-145 prostate, 103%; in the assay on K-562 leukemia it was 82.4%. Besides, the growth was 101% in the assay with MALME-3M melanoma; 98.2% in the assay on MDA-MB-231 breast; 77.3% in the assay with RXF 393 renal; 79.3% in the assay with SF-268 CNS; 89.9% in the assay with SF-295 CNS; 94.9% in the assay on SF-539 CNS. Further, the growth was 97.7% in the assay on UACC-257 melanoma and 96.1% in the assay on M14 melanoma.
